The values that follow come from PubChem BioAssay (NCI).

Each structure is given as a SMILES string. “And” between values parts separate entries of the source, which are not always exact repeats. Equal entries are not always repeated. Compounds without any hit were thinned out: in the full panel of roughly 83,000, 20% have a hit.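 Assay: single dose, 48 h. Readout: percent growth (0 = no net growth; negative = cell death). Active: <10.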 The source made the active and inactive calls.

One test relates to SNB-19 CNS. Briefly: NCI-60 one-dose screen, 48 h (100 = growth as untreated, 0 = no growth, -100 = all killed). To be noted: 10 µM. As for the experimental part:
Growth inhibition of the SNB-19 human tumor cell line is measured as a screen for anti-cancer activity. Cells are grown in 96 well plates and exposed to the test compound for 48 hours. Compounds are tested at a single concentration, which is 10^-5 M for most compounds. The reported endpoint is percent growth (GI% or GIPRCNT), where numbers from 0 - 100% represent growth inhibition, and numbers from -100% - 0 represent cell death. For example, a value of 40 represents 60% growth inhibition. A value of 0 means no net growth occurred over the course of the experiment. A value of -40 indicates 40% of cells at the beginning of the experiment died by the end of the experiment. A value of -100 means all cells are dead at the end of the experiment.
NCI-60 Human Tumor Cell Lines Screen was performed using the standard one-dose NCI protocol, which is described in more detail at https://dtp.cancer.gov/discovery_development/nci-60/default.htm.
Compounds with GIPRCNT values below 10 were considered active. Activity score was based on GIPRCNT using the following formula: […]
Score is 0 for GIPRCNT values of 100 or above, 50 for GIPRCNT values of 0, and 100 for GIPRCNT values of -100.
Take `S=c1nc[nH]c2nc[nH]c12`: the growth was 96.3% (inactive).

The test is the same for the next values; noted with them: 10 µM unless noted.
As to `O=C1C(=O)c2ccccc2C(O)=C1CC=C(Cl)Cl`, the growth is 52.9% (inactive) and 61.9% (inactive).
The same measure, in the same setting: to `O=C(O)c1ccc2c3ccc(C(=O)O)c4c(C(=O)O)ccc(c5ccc(C(=O)O)c1c25)c43` belongs 96.8% (inactive); to `CCOC(=O)c1ccc(N2C(=O)C(Cl)(c3ccccc3)C2c2ccco2)cc1` (stereo not given), 76.4% (inactive).
In the case of `CC(=O)C[n+]1ccccc1Sc1ccc(Cl)cc1`, the growth was 88.7% (inactive).
For the compound `COCCCNC1=C(C#N)C(=O)NC(c2cccs2)S1` (stereo not given), the growth was 94.4% (inactive).
The same measure, in the same setting: to `COc1ccc(COC=O)cc1` belongs 114% (inactive); to `O=C(OCc1ccccc1)c1ccccc1`, 101% (inactive) and 92.1% (inactive); to `Cc1ccc2cccc([N+](=O)[O-])c2n1`, 109% (inactive) and 99% (inactive).
Take `COc1ccc2nccc(Cl)c2c1`: the growth was 103% (inactive).
Still for that read-out and setting: to `N=c1sc2ccccc2n1CC(=O)O` belongs 101% (inactive); to `CC(C)=NOC(C)C(=O)O` (stereo not given), 108% (inactive).
Turning to `CS(=O)(=O)c1nsc(N)n1`, the growth was 98.5% (inactive).
For `Clc1ccc2c(c1)N(C1CCCN(Cc3ccccc3)C1)c1ccccc1S2` (stereo not given), the growth is 41.6% (inactive).
Consider `CCCCCCC(C)CC1=C(O)c2ccccc2C(=O)C1=O` (stereo not given), for which the growth was 46% (inactive).
On the same count and under the same terms, with `C(#CCN1CCOCC1)CCCN1CCOCC1` the figure was 107% (inactive) and 108% (inactive); with `CCOC(=O)CN1CCC(C(=O)OCC)CC1`, 110% (inactive); with `Oc1cccnc1CN1CCOCC1`, 101% (inactive) and 98.9% (inactive).
As to `COc1ccc2oc3c(ccc[n+]3C)c(=O)c2c1`, the growth is 97.9% (inactive).
Regarding `CCN(CC)C(CC(=O)c1ccccc1)C(=O)c1ccccc1` (stereo not given), the growth was 98.4% (inactive).
Same read-out and setting: with `CC1(C)OC(=O)C(=Cc2ccc(C#N)cc2)C(=O)O1` the figure was 98.9% (inactive) and 101% (inactive); with `O=c1[nH]c(=O)c2[nH]c(=O)[nH]c2[nH]1`, 103% (inactive).
On the same count and under the same terms, to `O=C(O)Cc1cc(=O)[nH]n(-c2ccccc2)c1=O` belongs 119% (inactive); to `Cn1c(N)c(N=O)c(=O)n(C)c1=O`, 99.8% (inactive) and 102% (inactive); to `COc1ccc(-n2[nH]c3c(cnc4ccccc43)c2=O)cc1`, 103% (inactive).
On the same count and under the same terms, with `O=C1CCC(=O)N1CC1CC2CCC1C2` (stereo not given) the figure was 101% (inactive) and 90.3% (inactive); with `NNC(=O)Nc1ccccc1`, 102% (inactive); with `CC(C)(C(=O)c1cccnc1)c1cccnc1`, 111% (inactive) and 115% (inactive).
`Cc1cc2ccccc2c2cc3ccccc3cc12`: the growth was 105% (inactive).
The same measure, in the same setting: to `COc1cc(C2c3cc4c(cc3C(OC(=O)C[n+]3ccccc3)C3COC(=O)C23)OCO4)cc(OC)c1OC` (stereo not given) belongs 27.5% (inactive).
In the case of `O=C1C=CC[C@H](/C=C/c2ccccc2)O1`, the growth is 66.3% (inactive) and 17.5% (inactive).
On to `CC(=O)Oc1ccc(C(c2ccc(OC(C)=O)cc2)c2ccccn2)cc1`, for which the growth is 104% (inactive) and 98.8% (inactive).
For `C/C=C/C(=O)OCCCCCCCCCCCC`, the growth is 85.2% (inactive).
In the case of `C#CCOC(=O)C(N)CS` (stereo not given), the growth is 99.7% (inactive).
The same measure, in the same setting: with `Cc1cccc(Cl)c1N` the figure was 108% (inactive); with `COc1ccc(CCNC(=S)NN)cc1OC`, 127% (inactive).
On to `COC(=O)c1nc(N)nc(C(=O)OC)c1C(=O)c1ccc(F)cc1`, for which the growth was 103% (inactive).
Still for that read-out and setting: with `Cc1ccc(S(=O)(=O)n2ccnc2)cc1` the figure was 117% (inactive).
Turning to `S=c1ccc2ccccc2[nH]1`, the growth was 99.3% (inactive) and 96.6% (inactive).

The same test, now with this note: 50 µM.
On to `S=c1nc[nH]c2nc[nH]c12`, for which the growth is 91.6% (inactive).
